According to PubChem BioAssay (EPA / NIEHS):
Several values for one entry are separate records, joined by “and”; a condition that tells them apart may be missing. Equal values may be shown once. More than one record can exist for a structure, and the calls need not agree. Activity calls are given as the source filed them. The calls were made as follows: active = hit-call score of the fitted dose curve at least 0.9, where 1 is the maximum; inactive = score below 0.9.

What was measured:
[1] = CEETOX_H295R_CORTIC: CeeTox H295R High-throughput Steroidogenesis Assay for Corticosterone (CORTIC) (AID 2283437); conditions: actives raise or lower the signal;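 also: corticosterone secreted into medium quantified by mass spectrometry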
Outline: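 48 h forskolin (10 uM) prestim, then 48 h chemical exposure, final DMSO 0.1%. Readout: corticosterone in medium by LC-MS/MS after MTBE extraction. Gain/loss fit vs DMSO; MTT viability in same wells.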

[2] = CEETOX_H295R_CORTISOL: CeeTox H295R High-throughput Steroidogenesis Assay for Cortisol (AID 2283438); conditions: actives raise or lower the signal;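 also: cortisol secreted into medium quantified by LC-MS/MS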
Outline: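 Read-out: cortisol in culture medium by reverse-phase C18 HPLC with ESI-positive tandem MS, after MTBE liquid-liquid extraction. Cells: human adrenal H295R, forskolin-primed (10 uM, 48 h) before 48 h chemical exposure in 0.1% DMSO.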

[3] = CEETOX_H295R_DOC: CeeTox H295R High-throughput Steroidogenesis Assay for DOC (AID 2283439); conditions: actives raise or lower the signal
Outline: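 Human adrenocortical H295R cells, passages up to 10, received 10 uM forskolin for 48 h before chemical addition. After another 48 h exposure in 0.1% DMSO, secreted DOC was measured by LC-MS/MS, with gain or loss fitted against DMSO controls.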

[4] = CEETOX_H295R_ESTRONE: CeeTox H295R High-throughput Steroidogenesis Assay for Estrone (AID 2283441); conditions: actives raise or lower the signal;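 also: estrone secreted into medium measured by LC-MS/MS after dansyl derivatization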;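 as to AC50: human adrenal H295R cells prestimulated with forskolin for two days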
Outline: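 Forskolin-stimulated H295R cells are treated 48 h with chemical, and estrone in the medium is measured by LC-MS/MS. Activity is fitted in both directions relative to DMSO controls, with chemicals diluted until MTT viability reaches at least 70%.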

[5] = CEETOX_H295R_PROG: CeeTox H295R High-throughput Steroidogenesis Assay for Progesterone (PROG) (AID 2283442); conditions: actives raise or lower the signal
Outline: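 H295R adrenal cells prestimulated 48 h with 10 uM forskolin, then exposed 48 h to test chemical in 0.1% DMSO. Progesterone in medium quantified by HPLC-MS/MS after MTBE extraction; viability checked by MTT in same wells.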

[6] = read-out: Tumor necrosis factor receptor superfamily member 6 (Homo sapiens) (UniProt P25445); test: LTEA_HepaRG_FAS: Life Technologies and Expression Analysis (LTEA) Assay for Fas cell surface death receptor (FAS) using HepaRG (AID 2283447); conditions: mRNA level, 48 h; actives raise or lower the signal
Outline: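 Differentiated HepaRG cells in serum-free induction medium were exposed 48 h to 8 half-log concentrations up to 100 uM in 0.5% DMSO, in duplicate. FAS mRNA was measured by qRT-PCR normalised to ACTB, GAPDH and POLR2A; bidirectional fit versus DMSO.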

[7] = read-out: Fatty acid synthase (Homo sapiens) (UniProt P49327); test: LTEA_HepaRG_FASN: Life Technologies and Expression Analysis (LTEA) Assay for Fatty Acid Synthase (FASN) using HepaRG (AID 2283448); conditions: mRNA level, 48 h; actives raise or lower the signal
Outline: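 HepaRG, 48 h exposure, 8-pt half-log series top 100 uM, 0.5% DMSO vehicle, duplicates. Readout: FASN transcript by Fluidigm qRT-PCR; housekeeping-normalized; bidirectional curve fit vs DMSO baseline.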

[8] = read-out: Cyclin D2 (CCND2), CCND2 (gene 894); test: LTEA_HepaRG_CCND2: Life Technologies and Expression Analysis (LTEA) Assay for Cyclin D2 (CCND2) using HepaRG (AID 2283449); conditions: mRNA level, 48 h; actives raise or lower the signal;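 also: CCND2 transcript measured by TaqMan qRT-PCR and normalised to three housekeeping genes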
Outline: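 HepaRG, 48 h dosing, 8-pt half-log curve from 100 uM, 0.5% DMSO; duplicate wells. Readout: CCND2 transcript by microfluidic qRT-PCR, housekeeping-normalised; bidirectional fit vs DMSO baseline.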

[9] = read-out: Cyclin Dependent Kinase Inhibitor 1A (CDKN1A), CDKN1A (gene 1026); test: LTEA_HepaRG_CDKN1A: Life Technologies and Expression Analysis (LTEA) Assay for Cyclin Dependent Kinase Inhibitor 1A (CDKN1A) using HepaRG (AID 2283450); conditions: mRNA level, 48 h; actives raise or lower the signal
Outline: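 Differentiated HepaRG cells in serum-free induction medium, exposed 48 h in duplicate to eight half-log concentrations up to 100 uM in 0.5% DMSO. mRNA measured by TaqMan qRT-PCR, normalized to ACTB, GAPDH, POLR2A; bidirectional fit versus DMSO.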

[10] = read-out: Cyclin D1 (CCND1), CCND1 (gene 595); test: LTEA_HepaRG_CCND1: Life Technologies and Expression Analysis (LTEA) Assay for Cyclin D1 (CCND1) using HepaRG (AID 2283451); conditions: mRNA level, 48 h; actives raise or lower the signal;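 as to AC50: differentiated human HepaRG liver cells in serum-free induction medium; TaqMan qRT-PCR transcript level normalised to ACTB GAPDH and POLR2A housekeeping genes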
Description: LTEA_HepaRG is a cell based, multiplexed-readout assay that uses HepaRG, a human liver cell line, with measurements taken at 48 hours after chemical dosing on a 96-well plate.LTEA_HepaRG_CCND1 is one of 102 assay component(s) measured in the LTEA HepaRG cell culture assay. It is a marker of Cell proliferation, survival, death.Data from the assay component LTEA_HepaRG_CCND1 was analyzed into 1 endpoint. This assay endpoint, LTEA_HepaRG_CCND1, was analyzed with bidirectional fitting relative to DMSO as the negative control and baseline of activity. Using a type of inducible reporter, measures of mRNA induction for gain or loss-of-signal activity can be used to understand regulation of transcription factor activity. To generalize the intended target to other relatable targets, this assay endpoint is annotated to the cell cycle intended target family, where the subfamily is Cell proliferation, survival, death.
A total of 1060 chemcials from the ToxCast library were tested in eight-point concentration-response experiments. Cell culture and cytotoxicity assays were conducted at Thermo Fisher Scientific's Custom Services facility (Madison, WI). A single lot of human HepaRG cells (Thermo Fisher Scientific, Frederick, MD) was used for the cell culture experiments. 96-well format collagen type I coated plates of human HepaRG cells were prepared using established methods. Briefly, cryopreserved HepaRG cells were thawed, plated at a density of approximately 100,000 cells/well in HepaRG Thaw, Plate, and General Purpose media (HPRG770, Thermo Fisher Scientific), and incubated for 48 hours. 0.5% DMSO was selected as vehicle control to balance the requisite need of DMSO in HepaRG cultures to maintain differentiation (for example, baseline metabolism, proportions of hepatocytes vs. cholangiocytes), while enabling further hepatic receptor pathway activation (for example, PXR and CAR) in response to chemical exposure. 48 hours after plating, the culture medium was replaced with HepaRG Serum-Free Incudtion Media. Cells were exposed to each test chemical in duplicate and maintained in CO2 incubators for another 48 hours. Chemical plates were thawed to room temperature and 200x concentrations of treatment groups were prepared. 8-point conentration-reponse curves were made with the highest exposure at 100 uM, followed by half-log dilutions, all in 0.5% DMSO. Each test plate contained variouse controls, induction positive controls (1mM phenobarbital), cytotoxicity positive controls ([…] aflatoxin B1), vehicle controls (0.5% DMSO), and total lysis controls (0.5% DMSO). Cell morphology images were taken using an Essen IncuCyte FLR automated microscope, with six 96-well plates imaged in about 24 minutes. Images were captured and exported and JPEG files. Spent culture media was transfered to black-well plates for the LDH assay, and remaining media was sorted at -80 C for later use. Cells were treated with RLT buffer and frozen until shipped for gene expression analysis. Total RNA was isolated from the cell suspension in 75 uL of Buffer RLT (Qiagen, Germantown, MD 20874) by Quintiles/Expression Analysis (Durham, NC) using a custom isolation procedure. Total RNA from each plate well was transferred to a preamplification plate. Fluidigm's 96.96 Dynamic ArrayTM (Fluidigm, Amsterdam, the Netherlands) technology was used for gene expression analyses by quantitative reverse transcription polymerase chain reaction (qRT-PCR, performed by Quintiles/Expression Analysis, Durham, NC)89. Standard TaqManTM Assays (Applied Biosystems/ThermoFisher Scientific, Foster City, CA) were used to assess the expression of 93 genes selected based on their selectivity and sensitivity to important hepatic receptors known to be modulated by environmental chemicals; importance in human hepatocyte functionality; and hepatotoxicity. […]

Sequence of Fatty acid synthase (Homo sapiens) (P49327 whole entry, looked up): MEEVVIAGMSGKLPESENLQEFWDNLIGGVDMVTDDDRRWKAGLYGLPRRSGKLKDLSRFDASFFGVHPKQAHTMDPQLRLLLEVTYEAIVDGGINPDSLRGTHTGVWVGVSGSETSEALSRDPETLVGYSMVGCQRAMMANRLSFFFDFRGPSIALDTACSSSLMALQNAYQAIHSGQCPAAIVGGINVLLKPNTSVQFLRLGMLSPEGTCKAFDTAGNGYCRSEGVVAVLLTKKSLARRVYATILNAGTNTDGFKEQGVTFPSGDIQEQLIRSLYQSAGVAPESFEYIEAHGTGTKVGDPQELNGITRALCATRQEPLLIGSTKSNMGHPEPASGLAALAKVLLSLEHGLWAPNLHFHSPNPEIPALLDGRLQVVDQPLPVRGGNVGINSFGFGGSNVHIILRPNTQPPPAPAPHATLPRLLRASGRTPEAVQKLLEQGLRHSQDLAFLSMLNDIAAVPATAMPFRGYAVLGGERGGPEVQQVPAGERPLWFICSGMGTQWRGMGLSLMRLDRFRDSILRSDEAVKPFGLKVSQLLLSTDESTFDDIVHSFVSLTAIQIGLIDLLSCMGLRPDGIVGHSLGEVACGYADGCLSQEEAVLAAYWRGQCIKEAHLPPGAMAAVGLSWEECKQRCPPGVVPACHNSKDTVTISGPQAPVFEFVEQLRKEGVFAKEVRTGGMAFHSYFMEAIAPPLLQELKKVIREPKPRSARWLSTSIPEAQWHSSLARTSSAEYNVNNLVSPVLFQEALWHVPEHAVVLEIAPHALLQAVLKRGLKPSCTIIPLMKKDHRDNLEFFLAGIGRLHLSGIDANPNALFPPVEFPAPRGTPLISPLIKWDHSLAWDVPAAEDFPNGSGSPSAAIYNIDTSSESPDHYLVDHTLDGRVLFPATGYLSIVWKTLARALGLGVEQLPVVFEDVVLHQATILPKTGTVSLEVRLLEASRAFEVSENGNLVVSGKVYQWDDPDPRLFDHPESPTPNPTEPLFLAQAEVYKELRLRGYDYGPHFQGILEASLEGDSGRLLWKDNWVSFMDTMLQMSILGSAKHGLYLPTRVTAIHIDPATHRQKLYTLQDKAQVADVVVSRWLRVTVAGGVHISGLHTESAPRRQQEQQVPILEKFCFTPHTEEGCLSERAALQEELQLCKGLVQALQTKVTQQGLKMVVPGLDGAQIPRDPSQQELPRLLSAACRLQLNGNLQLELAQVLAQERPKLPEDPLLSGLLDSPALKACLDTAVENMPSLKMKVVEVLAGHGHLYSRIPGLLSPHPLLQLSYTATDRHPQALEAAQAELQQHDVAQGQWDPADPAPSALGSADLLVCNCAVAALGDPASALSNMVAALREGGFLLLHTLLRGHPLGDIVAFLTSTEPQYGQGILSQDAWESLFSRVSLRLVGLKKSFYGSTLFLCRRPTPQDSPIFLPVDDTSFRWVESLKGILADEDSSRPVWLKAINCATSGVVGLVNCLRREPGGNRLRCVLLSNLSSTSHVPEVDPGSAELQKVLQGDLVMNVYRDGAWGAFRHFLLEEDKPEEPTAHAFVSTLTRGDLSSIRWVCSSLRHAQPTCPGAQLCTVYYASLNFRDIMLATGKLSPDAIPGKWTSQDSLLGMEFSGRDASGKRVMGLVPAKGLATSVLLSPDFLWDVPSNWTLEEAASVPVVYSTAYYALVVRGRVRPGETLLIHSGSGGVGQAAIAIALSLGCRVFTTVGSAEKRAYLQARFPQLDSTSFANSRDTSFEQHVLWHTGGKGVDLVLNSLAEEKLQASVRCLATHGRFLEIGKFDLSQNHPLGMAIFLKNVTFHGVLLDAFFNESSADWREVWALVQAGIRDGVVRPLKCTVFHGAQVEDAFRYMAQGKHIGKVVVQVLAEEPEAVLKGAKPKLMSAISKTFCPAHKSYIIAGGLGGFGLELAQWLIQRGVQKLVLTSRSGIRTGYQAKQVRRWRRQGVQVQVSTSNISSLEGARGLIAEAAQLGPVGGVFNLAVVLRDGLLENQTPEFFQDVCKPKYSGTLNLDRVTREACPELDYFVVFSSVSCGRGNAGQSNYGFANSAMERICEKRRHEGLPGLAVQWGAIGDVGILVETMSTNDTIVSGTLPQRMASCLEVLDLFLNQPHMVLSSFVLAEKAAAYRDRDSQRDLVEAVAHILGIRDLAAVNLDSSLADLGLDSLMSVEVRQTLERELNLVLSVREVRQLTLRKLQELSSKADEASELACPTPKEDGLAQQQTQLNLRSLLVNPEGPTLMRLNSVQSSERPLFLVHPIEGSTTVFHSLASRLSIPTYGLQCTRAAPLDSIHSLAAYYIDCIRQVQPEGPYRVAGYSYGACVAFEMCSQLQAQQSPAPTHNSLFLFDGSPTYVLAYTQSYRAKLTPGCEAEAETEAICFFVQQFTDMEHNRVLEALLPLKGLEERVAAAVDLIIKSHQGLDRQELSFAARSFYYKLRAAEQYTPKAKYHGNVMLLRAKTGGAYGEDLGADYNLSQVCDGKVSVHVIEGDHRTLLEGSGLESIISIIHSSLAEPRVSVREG

For `O=c1cc(-c2ccc(O)cc2)oc2cc(O)cc(O)c12`, the outcome [1] was “inactive”, the outcome [2] was “inactive” and the AC50 [3] was 7.72 µM (active).

For `OCCCO`, the outcome [1] was “inactive”, the outcome [2] was “inactive” and the outcome [3] was “inactive”. The outcome [4] was “inactive” and the outcome [5] was “inactive”.

In the case of `O=C(OCc1ccccc1)c1ccccc1O`, the outcome [1] is reported as “inactive”, the outcome [2] is reported as “inactive” and the outcome [3] is reported as “inactive”. The outcome [4] was “inactive” and the AC50 [5] was 50 µM (active).

With `CC(=N[Si](C)(C)C)O[Si](C)(C)C` the outcome [1] was “inactive”, the outcome [2] was “inactive” and the outcome [3] was “inactive”. For the same molecule, the outcome [5] was “inactive”.

For `CCCc1ccc(O)cc1`, the AC50 [1] was 36.4 µM (active), the outcome [2] was “inactive” and the outcome [3] was “inactive”. For the same molecule, the outcome [4] was “inactive” and the outcome [5] was “inactive”.

In the case of `c1ccc(OCCOc2ccccc2)cc1`, the outcome [1] is reported as “inactive”, the outcome [2] is reported as “inactive” and the outcome [3] is reported as “inactive”. For the same molecule, the outcome [4] was “inactive” and the AC50 [5] was 14.3 µM (active).

With `C[C@]12CC[C@@H]3c4ccc(O)cc4CC[C@H]3[C@@H]1CC[C@@H]2O` the AC50 [1] was 0.479 µM (active), the AC50 [2] was 2.63 µM (active) and the AC50 [3] was 3.8 µM (active). The AC50 [5] was 5 µM (active), the outcome [6] was “inactive” and the outcome [7] was “inactive”. For the same molecule, the outcome [8] was “inactive”, the AC50 [9] was 80.3 µM (active) and the outcome [10] was “inactive”.

In the case of `CCCCCCCCCCCCN1CCOCC1`, the outcome [1] is reported as “inactive”, the outcome [2] is reported as “inactive” and the AC50 [3] is reported as 0.549 µM (active). For the same molecule, the outcome [4] was “inactive” and the AC50 [5] was 0.304 µM (active).

In the case of `COC(=O)c1ccc(C(=O)OC)cc1`, the outcome [6] is reported as “inactive”, the outcome [7] is reported as “inactive” and the outcome [8] is reported as “inactive”. For the same molecule, the outcome [9] was “inactive” and the outcome [10] was “inactive”.

With `CC=CC(=O)C1=C(C)C=CCC1(C)C` the outcome [1] was “inactive”, the outcome [2] was “inactive” and the outcome [3] was “inactive”. For the same molecule, the outcome [5] was “inactive”.

In the case of `C=C(C)C(N)=O`, the outcome [6] is reported as “inactive”, the outcome [7] is reported as “inactive” and the outcome [8] is reported as “inactive”. The outcome [9] was “inactive” and the outcome [10] was “inactive”.

For `c1coc(CNc2ncnc3nc[nH]c23)c1`, the outcome [1] was “inactive”, the outcome [3] was “inactive” and the outcome [5] was “inactive”.

For `OCC=Cc1ccccc1`, the outcome [4] was “inactive” and the outcome [5] was “inactive”.

In the case of `CC(=O)c1ccc2ccccc2c1`, the outcome [1] is reported as “inactive”, the outcome [2] is reported as “inactive” and the outcome [3] is reported as “inactive”. The outcome [4] was “inactive” and the outcome [5] was “inactive”.

For `C#C[C@]1(O)CC[C@H]2[C@@H]3CCc4cc(O)ccc4[C@H]3CC[C@@]21C`, the AC50 [1] was 0.142 µM (active), the outcome [2] was “inactive” and the outcome [3] was “inactive”. For the same molecule, the AC50 [5] was 0.372 µM (active), the outcome [6] was “inactive” and the outcome [7] was “inactive”. The outcome [8] was “inactive”, the outcome [9] was “inactive” and the outcome [10] was “inactive”.

With `CC(=O)C1=C(C)[C@@H]2C[C@@]3(C1)[C@H](C)CC[C@H]3C2(C)C` the outcome [4] was “inactive” and the outcome [5] was “inactive”.

In the case of `CCCCOCCOCCO`, the outcome [6] is reported as “inactive”, the outcome [7] is reported as “inactive” and the outcome [8] is reported as “inactive”. The outcome [9] was “inactive” and the outcome [10] was “inactive”.

With `O=C(c1ccc(OCCN2CCCCC2)cc1)c1c(-c2ccc(O)cc2)sc2cc(O)ccc12` the outcome [1] was “inactive”, the outcome [2] was “inactive” and the outcome [3] was “inactive”. For the same molecule, the outcome [5] was “inactive”, the outcome [6] was “inactive” and the outcome [7] was “inactive”. For the same molecule, the outcome [8] was “inactive”, the outcome [9] was “inactive” and the AC50 [10] was 96.1 µM (active).

For `CCCCCC(=O)O[C@]1(C(C)=O)CC[C@H]2[C@@H]3CCC4=CC(=O)CC[C@]4(C)[C@H]3CC[C@@]21C`, the outcome [1] was “inactive”, the AC50 [2] was 6.66 µM (active) and the outcome [3] was “inactive”. For the same molecule, the AC50 [4] was 13.2 µM (active) and the AC50 [5] was 4.56 µM (active).

In the case of `CC/C(=C(\c1ccccc1)c1ccc(OCCN(C)C)cc1)c1ccccc1`, the outcome [1] is reported as “inactive”, the outcome [2] is reported as “inactive” and the AC50 [3] is reported as 0.222 µM (active). The outcome [3] was “inactive”, the AC50 [5] was 0.141 µM (active) and the outcome [5] was “inactive”. The AC50 [6] was 71.4 µM (active), the outcome [6] was “inactive” and the outcome [7] was “inactive”. The outcome [8] was “inactive”, the outcome [9] was “inactive” and the AC50 [10] was 28.1 µM (active) and 38.6 µM (active).

With `COc1ccc2[nH]cc(CCNC(C)=O)c2c1` the AC50 [1] was 10.5 µM (active), the outcome [2] was “inactive” and the outcome [3] was “inactive”. The outcome [4] was “inactive” and the AC50 [5] was 20 µM (active).

For `CC(C)(C)c1cccc(O)c1`, the outcome [1] was “inactive”, the outcome [2] was “inactive” and the outcome [3] was “inactive”. For the same molecule, the outcome [5] was “inactive”.
